Measurements from PubChem BioAssay AID1159580 (chemical genetic matrix, 2015).
Where “and” joins values, the source holds several entries; their conditions need not be identical. Identical values can stand only once. Hit rate of the full screen: of about 5,500 compounds, about 2,000 (36%) were called active. About 18% were inconclusive and are not listed. The list shows a part of the results. A number with no mark means an inactive call. No stated cut-off is given here; in the data, active means normalized growth mostly below about 0.91 (no sharp cut-off); inconclusive means no clear call, values can overlap the other calls; inactive means mostly above about 0.92.

Assay: chemical genetic growth profiling, strain panel (AID 1159580);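 further: tested at 20 µM; growth read once vehicle control cultures reached saturation at 30 °C; 1 = growth at the plate median or of vehicle wells; lower values mean less growth of the strain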
Conditions: S. cerevisiae deletion strains, growth OD

Which normalized growth (locus YAL013W, strain DEP1, active compounds read low) does the source give for `OCCN1CCN(CCCN2c3ccccc3Sc3ccc(C(F)(F)F)cc32)CC1` here?
Its normalized growth is 0.947 and 0.96.

And the normalized growth (locus YAL021C, strain ccr4, active compounds read low)?
The normalized growth was 0.828 (active).

What about the normalized growth (locus YAL026C, strain drs2, active compounds read low) of the same compound?
Its normalized growth is 0.0826 (active).

And the normalized growth (locus YAL030W, strain snc1, active compounds read low)?
The normalized growth was 0.984.

And the normalized growth (locus YAL040C, strain CLN3, active compounds read low)?
Its normalized growth is 1.01.

What about the normalized growth (locus YBL061C, strain skt5, active compounds read low) of the same compound?
The normalized growth was 0.951.

What about the normalized growth (locus YBR009C, strain hhf1, active compounds read low) of the same compound?
The normalized growth was 0.935.

What about the normalized growth (locus YBR021W, strain FUR4, active compounds read low) of the same compound?
The normalized growth was 0.589 (active).

And the normalized growth (locus YBR023C, strain chs3, active compounds read low)?
Its normalized growth is 0.899 (active).

What about the normalized growth (locus YBR171W, strain sec66, active compounds read low) of the same compound?
The normalized growth was 0.992.

And the normalized growth (locus YBR229C, strain ROT2, active compounds read low)?
The normalized growth was 0.987.

And the normalized growth (locus YBR231C, strain swc5, active compounds read low)?
Its normalized growth is 0.964.

What about the normalized growth (locus YBR279W, strain paf1, active compounds read low) of the same compound?
Its normalized growth is 0.953.

What about the normalized growth (locus YCL011C, strain gbp2, active compounds read low) of the same compound?
The normalized growth was 0.919.

What about the normalized growth (locus YCL016C, strain dcc1, active compounds read low) of the same compound?
The normalized growth was 0.937.

And the normalized growth (locus YCL029C, strain bik1, active compounds read low)?
The normalized growth was 0.978.

And the normalized growth (locus YCL061C, strain MRC1 (second series), active compounds read low)?
The normalized growth was 0.957.

And the normalized growth (locus YCL069W, strain vba3, active compounds read low)?
The normalized growth was 0.995.

What about the normalized growth (locus YCR088W, strain abp1, active compounds read low) of the same compound?
Its normalized growth is 0.987.

What about the normalized growth (locus YDL005C, strain med2, active compounds read low) of the same compound?
Its normalized growth is 1.

What about the normalized growth (locus YDL035C, strain GPR1, active compounds read low) of the same compound?
Its normalized growth is 0.928.

What about the normalized growth (locus YDL040C, strain nat1, active compounds read low) of the same compound?
The normalized growth was 0.98.

What about the normalized growth (locus YDL074C, strain BRE1, active compounds read low) of the same compound?
Its normalized growth is 0.808.

What about the normalized growth (locus YDL101C, strain DUN1, active compounds read low) of the same compound?
Its normalized growth is 0.979.

And the normalized growth (locus YDL134C, strain PPH21, active compounds read low)?
Its normalized growth is 0.977.

What about the normalized growth (locus YDL185W, strain tfp1, active compounds read low) of the same compound?
The normalized growth was 0.981.

And the normalized growth (locus YDL192W, strain arf1, active compounds read low)?
Its normalized growth is 0.963.

What about the normalized growth (locus YDR001C, strain nth1, active compounds read low) of the same compound?
Its normalized growth is 0.989.

And the normalized growth (locus YDR069C, strain doa4, active compounds read low)?
Its normalized growth is 0.863 (active).

What about the normalized growth (locus YDR101C, strain arx1, active compounds read low) of the same compound?
Its normalized growth is 0.933.

What about the normalized growth (locus YDR137W, strain rgp1, active compounds read low) of the same compound?
The normalized growth was 1.27 [resistant] (active).

What about the normalized growth (locus YDR150W, strain NUM1, active compounds read low) of the same compound?
Its normalized growth is 0.997.

What about the normalized growth (locus YDR159W, strain sac3, active compounds read low) of the same compound?
Its normalized growth is 0.992.

What about the normalized growth (locus YDR162C, strain NBP2, active compounds read low) of the same compound?
The normalized growth was 0.947.

What about the normalized growth (locus YDR195W, strain ref2) of the same compound?
Its normalized growth is 1.27 [resistant] (active).

And the normalized growth (locus YDR297W, strain sur2, active compounds read low)?
The normalized growth was 0.981.

And the normalized growth (locus YDR318W, strain mcm21, active compounds read low)?
Its normalized growth is 0.947.

What about the normalized growth (locus YDR334W, strain swr1, active compounds read low) of the same compound?
Its normalized growth is 0.987.

And the normalized growth (locus YDR335W, strain msn5, active compounds read low)?
The normalized growth was 0.972.

What about the normalized growth (locus YDR363W, strain ESC2, active compounds read low) of the same compound?
Its normalized growth is 0.978.

And the normalized growth (locus YDR388W, active compounds read low)?
Its normalized growth is 0.878 (active).

What about the normalized growth (locus YDR392W, strain spt3, active compounds read low) of the same compound?
Its normalized growth is 1.06.

And the normalized growth (locus YDR502C, strain sam2, active compounds read low)?
Its normalized growth is 0.939.

And the normalized growth (locus YEL003W, strain gim4, active compounds read low)?
Its normalized growth is 0.982.

And the normalized growth (locus YEL037C, strain rad23, active compounds read low)?
Its normalized growth is 0.994.

What about the normalized growth (locus YEL061C, strain CIN8 (second series), active compounds read low) of the same compound?
The normalized growth was 0.973.

And the normalized growth (locus YEL061C, strain CIN8, active compounds read low)?
The normalized growth was 0.996.

And the normalized growth (locus YER002W, strain NOP16, active compounds read low)?
The normalized growth was 1.

And the normalized growth (locus YER015W, strain faa2, active compounds read low)?
The normalized growth was 0.931.

What about the normalized growth (locus YER016W, strain bim1, active compounds read low) of the same compound?
The normalized growth was 0.979.

And the normalized growth (locus YER110C, active compounds read low)?
The normalized growth was 0.996.

And the normalized growth (locus YER111C, strain swi4, active compounds read low)?
The normalized growth was 0.986.

What about the normalized growth (locus YER155C, strain BEM2 (second series), active compounds read low) of the same compound?
The normalized growth was 1.

What about the normalized growth (locus YER155C, strain BEM2, active compounds read low) of the same compound?
The normalized growth was 0.989.

And the normalized growth (locus YER167W, strain BCK2, active compounds read low)?
The normalized growth was 0.974.

What about the normalized growth (locus YFR010W, strain ubp6, active compounds read low) of the same compound?
Its normalized growth is 0.839 (active).

What about the normalized growth (locus YGL078C, strain dbp3, active compounds read low) of the same compound?
Its normalized growth is 0.986.

And the normalized growth (locus YGL086W, strain mad1, active compounds read low)?
Its normalized growth is 0.964.

And the normalized growth (locus YGL167C, strain pmr1, active compounds read low)?
The normalized growth was 0.976.

And the normalized growth (locus YGL173C, strain kem1, active compounds read low)?
The normalized growth was 0.964.

And the normalized growth (locus YGL227W, strain vid30, active compounds read low)?
The normalized growth was 0.984.

What about the normalized growth (locus YGL240W, strain doc1, active compounds read low) of the same compound?
Its normalized growth is 0.997.

And the normalized growth (locus YGL248W, strain PDE1, active compounds read low)?
Its normalized growth is 0.989.

And the normalized growth (locus YGL253W, strain hxk2, active compounds read low)?
The normalized growth was 0.917.

And the normalized growth (locus YGR078C, strain PAC10, active compounds read low)?
Its normalized growth is 0.907 and 0.971.

What about the normalized growth (locus YGR135W, strain pre9, active compounds read low) of the same compound?
The normalized growth was 0.896.

What about the normalized growth (locus YGR229C, strain SMI1, active compounds read low) of the same compound?
The normalized growth was 0.602 (active) and 0.781 (active).

What about the normalized growth (locus YGR252W, strain gcn5, active compounds read low) of the same compound?
Its normalized growth is 0.664 (active).

And the normalized growth (locus YHR013C, strain ard1, active compounds read low)?
The normalized growth was 1.

And the normalized growth (locus YHR027C, strain rpn1, active compounds read low)?
Its normalized growth is 0.937.

And the normalized growth (locus YHR030C, strain SLT2, active compounds read low)?
The normalized growth was 0.933.

What about the normalized growth (locus YHR079C, strain IRE1 (second series), active compounds read low) of the same compound?
Its normalized growth is 0.973.

What about the normalized growth (locus YHR094C, strain hxt1, active compounds read low) of the same compound?
The normalized growth was 0.992.

And the normalized growth (locus YHR129C, strain ARP1, active compounds read low)?
The normalized growth was 0.983.

What about the normalized growth (locus YHR142W, strain chs7, active compounds read low) of the same compound?
The normalized growth was 0.897.

And the normalized growth (locus YHR200W, strain rpn10, active compounds read low)?
Its normalized growth is 0.968.

And the normalized growth (locus YIL066C, strain RNR3, active compounds read low)?
The normalized growth was 0.915.

What about the normalized growth (locus YIL073C, strain SPO22, active compounds read low) of the same compound?
The normalized growth was 1.18.

And the normalized growth (locus YIL125W, strain kgd1, active compounds read low)?
Its normalized growth is 0.995.

What about the normalized growth (locus YIR030C, strain dcg1, active compounds read low) of the same compound?
The normalized growth was 0.985.

And the normalized growth (locus YJL092W, strain hpr5, active compounds read low)?
Its normalized growth is 0.969.

What about the normalized growth (locus YJL095W, strain BCK1 (second series), active compounds read low) of the same compound?
The normalized growth was 0.94.

What about the normalized growth (locus YJL095W, strain BCK1, active compounds read low) of the same compound?
Its normalized growth is 0.794 (active).

And the normalized growth (locus YJL115W, strain asf1, active compounds read low)?
The normalized growth was 0.95.

And the normalized growth (locus YJL129C, strain trk1, active compounds read low)?
The normalized growth was 0.96.

What about the normalized growth (locus YJL134W, strain LCB3, active compounds read low) of the same compound?
Its normalized growth is 0.997.

And the normalized growth (locus YJL154C, strain vps35, active compounds read low)?
Its normalized growth is 0.982.

And the normalized growth (locus YJL164C, strain tpk1, active compounds read low)?
The normalized growth was 0.917.

And the normalized growth (locus YJL166W, strain qcr8, active compounds read low)?
Its normalized growth is 0.956.

And the normalized growth (locus YJL168C, strain set2, active compounds read low)?
Its normalized growth is 0.991.

And the normalized growth (locus YJL187C, strain SWE1 (second series), active compounds read low)?
Its normalized growth is 0.905.

And the normalized growth (locus YJR043C, strain POL32, active compounds read low)?
The normalized growth was 0.971.
